Screens (PubChem)
Most compounds without a hit are left out; they make up all but 1.7% or so of the library.
CFTR F508del cor = F508del CFTR correction, initial screen, CFBE line, single point | 0.36% of 350,000 active | AID 720511, 2013 | CFBE cells, YFP halide quenching; stimulated with forskolin plus potentiator P3; % fluorescence drop versus neutral controls | activity (quench increase), % at 7.58 µM;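 active = mean added fluorescence quench of at least 8% versus neutral control, with both replicates also reaching 8%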;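 note: cells transiently co-express mutant CFTR-F508del with the halide-sensitive YFP; corrector assay measuring rescue of mutant channel to the surface after 24 h compound exposure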
Vif inh = HIV Vif self-association inhibitors, primary screen, imaging, HEK293T, single point. HEK293T cells, Vif self-association by quenched fluorescence, 24 h. inhibition, % at 7.49 µM. 0.35% of 340,000 active. AID 602346, 2012; in the data active = inhibition above about 50%, passing the limit was not always enough
FGF22 binding = binders of human FGF22 protein, primary screen, FGF22 synaptogenesis inhibitor project, biophysical, thermal shift, single point; recombinant FGF22 thermal shift, SYPRO orange fluorescence; percent of sucrose octasulfate shift, DMSO zero; activity (Tm shift, normalised), % at 9.99 µM; 1.5% of 340,000 active;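 active = mean Tm shift, scaled 0 neutral to 100 positive control, at about 1.3% or above, every replicate too, limit read from the data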
Target sequence (Q9HCT0 whole entry, looked up): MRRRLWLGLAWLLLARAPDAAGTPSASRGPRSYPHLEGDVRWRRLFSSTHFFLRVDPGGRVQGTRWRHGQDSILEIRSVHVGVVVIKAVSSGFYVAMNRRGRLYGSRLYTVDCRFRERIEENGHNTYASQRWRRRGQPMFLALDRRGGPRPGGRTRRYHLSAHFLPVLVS
Numbers without * were called inactive; nt = no result given.

SMILES	CFTR F508del cor	Vif inh	FGF22 binding
N#Cc1ccc(-c2ccc(C3[C@@H]4CN(C(=O)C5CCCC5)C[C@H]3N4)cc2)cc1 (some centres not stated)	1	nt	nt
O=C(NC1CCS(=O)(=O)C1)c1cccc(S(=O)(=O)N2CCCCCC2)c1 (configuration not stated)	1	0	0
COCC(=O)N1[C@H](CO)[C@@H](c2ccccc2)[C@@H]1C#N	1	nt	0
C/C(=C\c1ccccc1)CN1CCN(Cc2ccc(C)o2)C(CCO)C1 (configuration not stated)	-2	-5	44*
Cc1cccc(C2NC(=O)c3ccccc3N2)c1 (configuration not stated)	-2	-5	0
O=C(C[C@@H]1C[C@@H]2c3cc(NS(=O)(=O)c4ccc(F)cc4)ccc3O[C@@H]2[C@@H](CO)O1)NCc1cccc(F)c1	1	nt	0
CCC(=O)N1CC2(CCN(Cc3ccc(Cl)cc3)CC2)c2c(n(C)c3cc(OC)ccc23)[C@H]1CO	14*	nt	nt
O=C(Nc1ccccc1F)N1C[C@H]2[C@@H](c3ccccc31)[C@@H](CO)N2C(=O)c1ccccn1	9.7*	nt	-1
CCNC(=O)C[C@@H]1CC[C@@H]2[C@@H](COc3ccc(NC(=O)Nc4cccc(C)c4)cc3C(=O)N2C)O1	3	nt	0
CC(/C=C\c1ccccc1)=C/C(=O)O	1	-4	0
CCCC/C(O)=C1\C(=O)CC(C)(C)CC1=Nc1ccccc1OC	-1	4	0
Cc1nc2ccc(S(=O)(=O)N(C)CC(=O)Nc3ccccc3F)cc2s1	-1	0	44*
O=C(Nc1ccccc1)c1cc2n(n1)C(C(F)(F)F)CC(C1CC1)N2 (configuration not stated)	3	-4	43*
CCN(CC)c1ccc(/C=C(/C#N)c2nc3ccc(C)cc3[nH]2)c(OC(C)C)c1	17*	nt	0
C[C@H](CO)N1C[C@H](C)[C@H](CN(C)C(=O)Nc2ccc(F)cc2)Oc2ccc(NC(=O)Nc3ccc(C(F)(F)F)cc3)cc2CC1=O	2	nt	1.2*
Cc1ccc(S(=O)(=O)N[C@H]2C=C[C@H](CC(=O)NC3CCCCC3)O[C@@H]2CO)cc1	-3	nt	0
COc1ccccc1NC(=O)N(C)C[C@@H]1Oc2ncc(C#CCN(C)C)cc2C(=O)N([C@@H](C)CO)C[C@@H]1C	-1	nt	1
O=C(CCNC(=O)c1ccc([N+](=O)[O-])cc1)Nc1ccc(N2CCOCC2)cc1N1CCOCC1	-1	4	43*
Cc1ccc(C2NC(=O)c3ccccc3N2)c(C)c1 (configuration not stated)	11*	16	0
CCC(=O)c1ccc(OCc2ccc(C(=O)OC)cc2)cc1	-3	-11	44*
COc1ccc(NC(=O)Nc2ccc(N3CCOCC3)c3nonc23)c(OC)c1	-4	7	0
O=C(CSc1nnc(-c2ccccc2O)n1-c1ccccc1)Nc1cccc(C(=O)O)c1	-2	10	43*
O=[N+]([O-])c1ccc(NN=C(C2CC2)C2CC2)c([N+](=O)[O-])c1	3	nt	0
C[C@@H]1CCCCO[C@H](CN(C)C(=O)Nc2ccc(F)cc2)[C@H](C)CN([C@@H](C)CO)C(=O)c2cc(NS(=O)(=O)c3cccs3)ccc2O1	0	nt	0
C[C@H]1CN([C@@H](C)CO)C(=O)c2cccc(N(C)C)c2O[C@@H]1CN(C)S(=O)(=O)c1ccc(F)cc1	-3	nt	0
SMILES	CFTR F508del cor	Vif inh	FGF22 binding
O=C1Nc2ccccc2Oc2cc([N+](=O)[O-])ccc21	-2	2	43*
CNC(=S)N(CCc1c(C)[nH]c2ccc(F)cc12)Cc1ccco1	0	3	0
O=C(CNC(=O)OCc1ccccc1)NC1CCCCCCC1	nt	4	nt
CO[C@H]1CN(C)C(=O)c2ccc(NC(=O)CC(F)(F)F)cc2OC[C@@H](C)N(S(=O)(=O)c2cn(C)cn2)C[C@@H]1C	0	nt	0
CC(=O)N1CCc2cc(S(=O)(=O)N3c4ccccc4CC3C)ccc21 (configuration not stated)	10*	-8	0
C/C=C/c1ccc2c(c1)O[C@H](CN(C)C(=O)c1ccccn1)[C@@H](C)CN([C@@H](C)CO)S2(=O)=O	0	nt	0
CN(C)CCNc1nc2sc3c(c2c(=O)n1CCc1ccccc1)CCCCC3	0	1	0
Cc1ccc(S(=O)(=O)N2CC[C@@H]3[C@@H](CO)Nc4ccc(Br)cc4[C@@H]32)cc1	1	nt	0
